The results in this text go back to PubChem BioAssay (NCI).

The nature of test [1]: NCI Yeast Anticancer Drug Screen. Data for the rad50 strain (AID 155).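 Note: 0% = growth of vehicle-only cultures of the same strain.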 The following applies: S. cerevisiae rad50 strain growth inhibition, stronger effect = higher value. Summed up: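 Vehicle-treated cultures provide the reference for the growth inhibition reported for compound-exposed, repair-deficient yeast.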
Test [2] can be described thus: NCI Yeast Anticancer Drug Screen. Data for the mec2-1 strain (AID 157). The conditions noted are these: S. cerevisiae mec2-1 strain, stronger effect = higher value. Summed up:
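Using mec2-1 yeast: add compound, measure growth, express inhibition versus vehicle-treated cultures.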

Test [3] in a line: NCI Yeast Anticancer Drug Screen. Data for the sgs1 mgt1 strain (AID 161).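 Note: 0% = growth of cultures given vehicle only.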 The following applies: S. cerevisiae sgs1 mgt1 strain, stronger effect = higher value. Summed up:
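Percent growth inhibition was derived by comparing compound-exposed mutant yeast with vehicle-exposed cultures. The strain carries alterations in DNA damage repair.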

Test [4] can be described thus: NCI Yeast Anticancer Drug Screen. Data for the cln2 rad14 strain (AID 165).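 Note: 0% = growth equal to vehicle treated cultures.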 The following applies: S. cerevisiae cln2 rad14 strain, stronger effect = higher value. Summed up: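 Yeast strain cln2 rad14, bearing defects in cell cycle control and DNA repair, serves as the test system; values reflect growth inhibition compared with vehicle.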
Test [5] in a line: NCI Yeast Anticancer Drug Screen. Data for the bub3 strain (AID 167). The following applies: S. cerevisiae bub3 mutant strain, stronger effect = higher value. The method in brief:
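Mutant yeast screening strain plus compound; vehicle-treated cultures serve as the 0% inhibition reference.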

Test [6] can be described thus: NCI Yeast Anticancer Drug Screen. Data for the mlh1 rad18 strain (AID 175). The following applies: S. cerevisiae mlh1 rad18 strain growth inhibition, stronger effect = higher value. Summed up:
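Steps: expose repair-defective yeast to compound; measure growth; express inhibition against vehicle-treated controls.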

[7] abbreviates: at 5.0 µM (retest, dose inferred, filed as 0.5).
Setting [8] is: at 50.0 µM (retest, dose inferred, filed as 5.0).

Molecules are shown by their SMILES. This is part of a sample that, as a whole, favours compounds with a hit. Of some 79,000 tested, about 15% had one in any assay. Values without a mark were called inactive. Active and inactive are the calls of the source. Cut-off read from the data, not from the text of the source: active = growth inhibition above about 70%; inactive = the rest.

`CC(C)Cn1cnc2c(SCc3cccc(F)c3)nc(N)nc21`: the growth inhibition is 0% in test [1] (setting [7]); 27% in test [1] (setting [8]); -10.4% in test [1] (at 50.0 µM); -1% in test [2] (setting [7]); 12% in test [2] (setting [8]); 8.05% in test [2] (at 50.0 µM). Further, the growth inhibition in test [3] (setting [7]) is 2%; in test [3] (setting [8]) it was 31%; in test [3] (at 50.0 µM) it was 67.8%; in test [4] (setting [7]), -5%; in test [4] (setting [8]), 54%; in test [4] (at 50.0 µM), -10.2%. Besides, the growth inhibition was 2% in test [5] (setting [7]); 35% in test [5] (setting [8]); 73.3% (active) in test [5] (at 50.0 µM); 0% in test [6] (setting [7]); 45% in test [6] (setting [8]); 37% in test [6] (at 50.0 µM).

On to `C/C(=N/NC(=S)Nc1ccc([N+](=O)[O-])cc1)c1cccc(/C(C)=N\NC(=S)Nc2ccc([N+](=O)[O-])cc2)n1`, for which the growth inhibition is 14% in test [1] (setting [7]); 50% in test [1] (setting [8]); 19.6% in test [1] (at 50.0 µM); 5% in test [2] (setting [7]); 72% (active) in test [2] (setting [8]); 0.15% in test [2] (at 50.0 µM). For the same compound, the growth inhibition in test [3] (setting [7]) was 15%; in test [3] (setting [8]) it was 87% (active); in test [3] (at 50.0 µM), 35.5%; in test [4] (setting [7]), 19%; in test [4] (setting [8]), 82% (active); in test [4] (at 50.0 µM), -7.35%. The growth inhibition is 21% in test [5] (setting [7]); 94% (active) in test [5] (setting [8]); 2.45% in test [5] (at 50.0 µM); 10% in test [6] (setting [7]); 61% in test [6] (setting [8]); 14.4% in test [6] (at 50.0 µM).

`CCOC(=O)/C(=C\N1C(=O)/C(=C\C(C)=C\c2ccccc2)SC1=S)C(=O)c1ccccc1`: the growth inhibition was -8% in test [1] (setting [7]); 0% in test [1] (setting [8]); 55% in test [1] (at 50.0 µM); -10% in test [2] (setting [7]); 22% in test [2] (setting [8]); 58% in test [2] (at 50.0 µM). Besides, the growth inhibition was -3% in test [3] (setting [7]); 14% in test [3] (setting [8]); 52.5% in test [3] (at 50.0 µM); -18% in test [4] (setting [7]); 2% in test [4] (setting [8]); 57% in test [4] (at 50.0 µM). Further, the growth inhibition is -8% in test [5] (setting [7]); 39% in test [5] (setting [8]); 70.2% (active) in test [5] (at 50.0 µM); -2% in test [6] (setting [7]); 20% in test [6] (setting [8]); 77% (active) in test [6] (at 50.0 µM).

`CC(CC=NCCN=CCC(C)CC(C)(C)C)CC(C)(C)C` (stereo not drawn): the growth inhibition in test [1] (setting [7]) is 16%; in test [1] (setting [8]), -2%; in test [1] (at 50.0 µM) it was 97.9% (active); in test [2] (setting [7]) it was -3%; in test [2] (setting [8]) it was 3%; in test [2] (at 50.0 µM), 68.3%. Moreover, the growth inhibition was 5% in test [3] (setting [7]); 45% in test [3] (setting [8]); 91.3% (active) in test [3] (at 50.0 µM); 0% in test [4] (setting [7]); 10% in test [4] (setting [8]); 30.1% in test [4] (at 50.0 µM). Moreover, the growth inhibition in test [5] (setting [7]) was -6%; in test [5] (setting [8]), 3%; in test [5] (at 50.0 µM), 96.3% (active); in test [6] (setting [7]), 1%; in test [6] (setting [8]), 20%; in test [6] (at 50.0 µM), 98.4% (active).

Turning to `O=C(Oc1c(Cl)c(Cl)c(Cl)c(Cl)c1Cl)c1ccc(Cl)cc1`, the growth inhibition is 25% in test [1] (setting [7]); 99% (active) in test [1] (setting [8]); 99.6% (active) in test [1] (at 50.0 µM); 19% in test [2] (setting [7]); 99% (active) in test [2] (setting [8]); 99.7% (active) in test [2] (at 50.0 µM). In addition, the growth inhibition was 24% in test [3] (setting [7]); 99% (active) in test [3] (setting [8]); 99% (active) in test [3] (at 50.0 µM); 13% in test [4] (setting [7]); 99% (active) in test [4] (setting [8]); 99.7% (active) in test [4] (at 50.0 µM). For the same compound, the growth inhibition in test [5] (setting [7]) is 15%; in test [5] (setting [8]) it was 99% (active); in test [5] (at 50.0 µM), 99.7% (active); in test [6] (setting [7]), 30%; in test [6] (setting [8]) it was 99% (active); in test [6] (at 50.0 µM), 99.2% (active).

`Brc1ccc(C2c3ccccc3-c3ccccc32)cc1`: the growth inhibition in test [1] (setting [7]) was 21%; in test [1] (setting [8]), 97% (active); in test [1] (at 50.0 µM), 94.5% (active); in test [2] (setting [7]), 16%; in test [2] (setting [8]), 97% (active); in test [2] (at 50.0 µM) it was 94.7% (active). Further, the growth inhibition in test [3] (setting [7]) was 15%; in test [3] (setting [8]), 95% (active); in test [3] (at 50.0 µM) it was 96.6% (active); in test [4] (setting [7]), 0%; in test [4] (setting [8]), 97% (active); in test [4] (at 50.0 µM), 94% (active). Further, the growth inhibition in test [5] (setting [7]) was 2%; in test [5] (setting [8]), 98% (active); in test [5] (at 50.0 µM), 95.8% (active); in test [6] (setting [7]), -4%; in test [6] (setting [8]), 97% (active); in test [6] (at 50.0 µM), 94.8% (active).
